PubChem BioAssay (NCI)
This is part of a sample that, as a whole, favours compounds with a hit. Of some 79,000 tested, about 15% had one in any assay. Unmarked numbers belong to inactive results. Activity calls are given as the source filed them. Rule as the data show it: active = growth inhibition above about 70%; inactive = the rest.

Assay: NCI Yeast Anticancer Drug Screen. Data for the cln2 rad14 strain (AID 165);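 also: 0% = growth equal to vehicle treated cultures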
Details: S. cerevisiae cln2 rad14 strain, at 5.0 µM (retest, dose inferred, filed as 0.5), active compounds read high
Outline: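 Growth inhibition, relative to vehicle-treated controls, is the read-out. The test organism is a yeast strain with defined genetic alterations, cln2 rad14.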

Structure (SMILES)	growth inhibition
Cc1ccc(-n2c(CSc3ccc(Cl)cc3)nnc2SCc2nc3ccccc3[nH]2)cc1	-4%
CC(=O)Nc1cccc(C(=O)O)c1	4%
COc1ccc2c(c1)CCCN2CCCCCCCCCN1CCCCC1	35%
CN(C)C(=O)/N=c1\ss/c(=N\C(=S)N(C)C)n1-c1ccccc1	-17%
Clc1ccc(-c2nnc(-c3ccccn3)o2)c(Cl)c1	-2%
CC(O)CC(O)CC1CCCO1 (stereo not drawn)	2%
CC[C@]1(O)C[C@H]2[C@@H]3CCc4cc(OC)ccc4[C@H]3CC[C@]2(C)[C@H]1O	-6%
CCCCCCCCCCCCCCCCCCOS(=O)(=O)O (tested in a mixture with another compound)	-30%
C/C(=N\NC(=S)N1CCCC1)c1nc2ncccc2[nH]1	-38%
CC(C)(C)C1=NN=C2c3ccccc3C(=O)C21 (stereo not drawn)	-12%
O=C(O)c1ccc(N=CC2CO2)cc1 (stereo not drawn)	96% (active)
CCC1(C)C(C#N)(C#N)C1(C#N)C#N	-42%
COc1ccc(N(C)Sc2ccccc2)cc1	9%
C/C(CCn1[nH]c(=O)ccc1=O)=N\NS(=O)(=O)c1ccc(C)cc1	11%
CCC[n+]1ccc(/C=N\NC(N)=S)c2ccccc21	9%
O=S1CCS(=O)C1c1ccccc1 (stereo not drawn)	-18%
NC(=O)c1c(Cl)nc2n1CCS2	-2%
CC(C)S(=O)(=O)ON1C(=O)c2ccc(N(C)C)cc2C1=O	24%
C=Cc1cc(=O)oc2cc(OC)ccc12	14%
O=[N+]([O-])c1cc(Cl)cc2c1nc(NCCO)c1ccccc12	46%

Structure (SMILES)	growth inhibition
c1ccc2nc3ccccc3nc2c1	2%
Cc1cc(O)ccc1SC#N	-3%
CC1=C(C(=O)NCc2ccccc2)C(c2ccccc2O)C(C(=O)NCc2ccccc2)=C(C)N1	13%
Cc1occc1C(=S)Nc1ccc(Cl)c(COC(C)(C)C)c1	22%
CCN(CC)CCOc1c(I)cc(I)cc1I	7%
CCc1c(C(=O)OC)c(C(=O)OC)c(-c2ccccc2)n1CCn1c(CC)c(C(=O)OC)c(C(=O)OC)c1-c1ccccc1	1%
O=C1/C(=C/c2ccc(Cl)cc2)CSC/C1=C\c1ccc(Cl)cc1	18%
COc1ccc(C2COc3cc(O)c(O)cc3C2)cc1OC (stereo not drawn)	-6%
O=C1c2ccccc2C(=O)c2c1cc(O)c(O)c2O	2%
COc1cc[c]([Sn]([O][Sn]([Cl])([c]2ccc(OC)cc2)[c]2ccc(OC)cc2)[c]2ccc(OC)cc2)cc1	28%
O=C(N/C(=C\c1ccc(/C=C(\NC(=O)c2ccccc2)c2nc3ccccc3s2)cc1)c1nc2ccccc2s1)c1ccccc1	38%
Cn1c(=O)cc[nH]c1=O	0%
CCOC(=O)C1=C(c2ccccc2)SC(c2ccccc2)N(C(C)C)C1=O (stereo not drawn)	12%
S=C1NC2=C(CSC/C2=C\c2cccc(Br)c2)C(c2cccc(Br)c2)N1 (stereo not drawn)	-8%
c1ccc2[nH]c(CN(CCN(Cc3nc4ccccc4[nH]3)Cc3nc4ccccc4[nH]3)Cc3nc4ccccc4[nH]3)nc2c1	99% (active)
O=[N+]([O-])c1ccc(NC(=S)N/N=C(\c2ccccc2)c2ccccn2)cc1	19%
O=C(NCCl)Nc1ccccc1	1%
O=Cc1[nH]c(=S)[nH]c(=O)c1CCCc1ccccc1	17%
CCCC/C=C(/CCCCOCOCCOC)[Si](C)(C)C	1%

Same assay, conditions: S. cerevisiae cln2 rad14 strain, at 50.0 µM (retest, dose inferred, filed as 5.0), active compounds read high

Structure (SMILES)	growth inhibition
Cc1ccc(-n2c(CSc3ccc(Cl)cc3)nnc2SCc2nc3ccccc3[nH]2)cc1	5%
CC(=O)Nc1cccc(C(=O)O)c1	-1%
COc1ccc2c(c1)CCCN2CCCCCCCCCN1CCCCC1	44%
CN(C)C(=O)/N=c1\ss/c(=N\C(=S)N(C)C)n1-c1ccccc1	29%
Clc1ccc(-c2nnc(-c3ccccn3)o2)c(Cl)c1	83% (active)
CC(O)CC(O)CC1CCCO1 (stereo not drawn)	9%
CC[C@]1(O)C[C@H]2[C@@H]3CCc4cc(OC)ccc4[C@H]3CC[C@]2(C)[C@H]1O	87% (active)
CCCCCCCCCCCCCCCCCCOS(=O)(=O)O (tested in a mixture with another compound)	49%
C/C(=N\NC(=S)N1CCCC1)c1nc2ncccc2[nH]1	97% (active)
CC(C)(C)C1=NN=C2c3ccccc3C(=O)C21 (stereo not drawn)	14%
O=C(O)c1ccc(N=CC2CO2)cc1 (stereo not drawn)	99% (active)
CCC1(C)C(C#N)(C#N)C1(C#N)C#N	85% (active)
COc1ccc(N(C)Sc2ccccc2)cc1	63%
C/C(CCn1[nH]c(=O)ccc1=O)=N\NS(=O)(=O)c1ccc(C)cc1	29%
CCC[n+]1ccc(/C=N\NC(N)=S)c2ccccc21	34%
O=S1CCS(=O)C1c1ccccc1 (stereo not drawn)	8%
NC(=O)c1c(Cl)nc2n1CCS2	-7%
CC(C)S(=O)(=O)ON1C(=O)c2ccc(N(C)C)cc2C1=O	42%
C=Cc1cc(=O)oc2cc(OC)ccc12	99% (active)
O=[N+]([O-])c1cc(Cl)cc2c1nc(NCCO)c1ccccc12	79% (active)

Structure (SMILES)	growth inhibition
c1ccc2nc3ccccc3nc2c1	36%
Cc1cc(O)ccc1SC#N	21%
CC1=C(C(=O)NCc2ccccc2)C(c2ccccc2O)C(C(=O)NCc2ccccc2)=C(C)N1	13%
Cc1occc1C(=S)Nc1ccc(Cl)c(COC(C)(C)C)c1	86% (active)
CCN(CC)CCOc1c(I)cc(I)cc1I	98% (active)
CCc1c(C(=O)OC)c(C(=O)OC)c(-c2ccccc2)n1CCn1c(CC)c(C(=O)OC)c(C(=O)OC)c1-c1ccccc1	52%
O=C1/C(=C/c2ccc(Cl)cc2)CSC/C1=C\c1ccc(Cl)cc1	34%
COc1ccc(C2COc3cc(O)c(O)cc3C2)cc1OC (stereo not drawn)	2%
O=C1c2ccccc2C(=O)c2c1cc(O)c(O)c2O	88% (active)
COc1cc[c]([Sn]([O][Sn]([Cl])([c]2ccc(OC)cc2)[c]2ccc(OC)cc2)[c]2ccc(OC)cc2)cc1	88% (active)
O=C(N/C(=C\c1ccc(/C=C(\NC(=O)c2ccccc2)c2nc3ccccc3s2)cc1)c1nc2ccccc2s1)c1ccccc1	38%
Cn1c(=O)cc[nH]c1=O	-1%
CCOC(=O)C1=C(c2ccccc2)SC(c2ccccc2)N(C(C)C)C1=O (stereo not drawn)	63%
S=C1NC2=C(CSC/C2=C\c2cccc(Br)c2)C(c2cccc(Br)c2)N1 (stereo not drawn)	96% (active)
c1ccc2[nH]c(CN(CCN(Cc3nc4ccccc4[nH]3)Cc3nc4ccccc4[nH]3)Cc3nc4ccccc4[nH]3)nc2c1	94% (active)
O=[N+]([O-])c1ccc(NC(=S)N/N=C(\c2ccccc2)c2ccccn2)cc1	75% (active)
O=C(NCCl)Nc1ccccc1	65%
O=Cc1[nH]c(=S)[nH]c(=O)c1CCCc1ccccc1	92% (active)
CCCC/C=C(/CCCCOCOCCOC)[Si](C)(C)C	-15%
